The record followed here is PubChem BioAssay (NCI).

Experiment [1] can be described thus: NCI Yeast Anticancer Drug Screen. Data for the rad50 strain (AID 155).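 Further: 0% = growth of vehicle-only cultures of the same strain.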 The note with it: S. cerevisiae rad50 strain growth inhibition; at 50.0 µM; active compounds read high. The method, boiled down: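 Cells are treated with compound, grown, and their growth is then scored against vehicle-only cultures of the same repair-deficient yeast strain.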
Experiment [2] in a line: NCI Yeast Anticancer Drug Screen. Data for the mec2-1 strain (AID 157). The settings on record: S. cerevisiae mec2-1 strain, at 50.0 µM, active compounds read high. The gist of the method: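 Compounds were applied to mec2-1 yeast cells. Their growth was then compared with that of vehicle-treated cultures to give growth inhibition.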
Experiment [3] can be described thus: NCI Yeast Anticancer Drug Screen. Data for the sgs1 mgt1 strain (AID 161).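 Further: 0% = growth of cultures given vehicle only.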 The note with it: S. cerevisiae sgs1 mgt1 strain, at 50.0 µM, active compounds read high. The gist of the method:
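Growth of a repair-deficient yeast mutant was monitored after compound treatment and expressed as inhibition relative to vehicle-treated cultures.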

Experiment [4] in a line: NCI Yeast Anticancer Drug Screen. Data for the cln2 rad14 strain (AID 165).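 Further: 0% = growth equal to vehicle treated cultures.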 The settings on record: S. cerevisiae cln2 rad14 strain, at 50.0 µM, active compounds read high. The gist of the method:
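Strain: cln2 rad14 yeast, altered in cell cycle control and DNA damage repair. Read-out: growth inhibition vs vehicle.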

The nature of experiment [5]: NCI Yeast Anticancer Drug Screen. Data for the bub3 strain (AID 167). The settings on record: S. cerevisiae bub3 mutant strain, at 50.0 µM, active compounds read high. The method, boiled down: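 Part of a panel of yeast mutants defective in DNA damage repair or cell cycle regulation. Each strain is grown with compound, and inhibition is calculated relative to solvent-treated cultures.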

Experiment [6] in a line: NCI Yeast Anticancer Drug Screen. Data for the mlh1 rad18 strain (AID 175). The settings on record: S. cerevisiae mlh1 rad18 strain growth inhibition; at 50.0 µM; active compounds read high. The method, boiled down:
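A repair-deficient yeast strain is exposed to test compound, and growth is scored relative to vehicle-treated controls.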

About 79,000 compounds went through this panel and 15% of them were active in at least one assay; those are over-represented in the sample as a whole. A number with no mark means an inactive call. The source made the active and inactive calls. No stated cut-off is given here; in the data, active means growth inhibition above about 70%; inactive means the rest.

As for `O=S1(=O)CS(=O)(=O)OCCCCO1`, the growth inhibition was 10.2% in experiment [1]; -5.75% in experiment [2]; 4.9% in experiment [3]; 13.3% in experiment [4]; -9.05% in experiment [5]; 7.85% in experiment [6].

Turning to `O=c1[nH]cnc2c1cnn2-c1ccccc1`, the growth inhibition is 17.1% in experiment [1]; 5.3% in experiment [2]; 9.7% in experiment [3]; 3.85% in experiment [4]; -2.05% in experiment [5]; 22.4% in experiment [6].

Take `COC(=O)Cc1cccnc1`: the growth inhibition in experiment [1] was -3.3%; in experiment [2], -6.85%; in experiment [3], -11.3%; in experiment [4], -0.55%; in experiment [5] it was 0.05%; in experiment [6], 12.7%.

Regarding `COc1c(NC(=O)c2ccc(C(=O)Nc3cccc([N+](=O)[O-])c3OC)cc2)cccc1[N+](=O)[O-]`, the growth inhibition was 22.3% in experiment [1]; -6.1% in experiment [2]; -9% in experiment [3]; -20.6% in experiment [4]; -2.2% in experiment [5]; -1.3% in experiment [6].

`Cc1ccc(N=Cc2ccc(C(N)=S)cc2)cc1`: the growth inhibition was 7.05% in experiment [1]; 21.3% in experiment [2]; 1.45% in experiment [3]; -17.4% in experiment [4]; 18.8% in experiment [5]; 24% in experiment [6].

Consider `O=C1ON=C2C3CC4CC12CC1(C3)C(=O)ON=C41`, for which the growth inhibition in experiment [1] was -3.05%; in experiment [2], -6.45%; in experiment [3], -3.8%; in experiment [4], -1.9%; in experiment [5], -12.1%; in experiment [6], -19.8%.

On to `CCCCOC(=O)C1CSSCC(NC(C)=O)C(=O)N1` (stereo not drawn), for which the growth inhibition in experiment [1] was -2.05%; in experiment [2] it was -7.35%; in experiment [3], 1.5%; in experiment [4], -16.5%; in experiment [5], -7.2%; in experiment [6], -6.95%.

On to `O=[N+]([O-])c1ccc(C=C2C=c3ccccc3=C2)cc1`, for which the growth inhibition in experiment [1] was 5.8%; in experiment [2], 1.1%; in experiment [3] it was -14.4%; in experiment [4], -28.9%; in experiment [5] it was 5.3%; in experiment [6], 7.3%.

With `O=S(=O)(c1cccc(C(F)(F)F)c1)N(CCCCCN(S(=O)(=O)c1cccc(C(F)(F)F)c1)S(=O)(=O)c1cccc(C(F)(F)F)c1)S(=O)(=O)c1cccc(C(F)(F)F)c1`, the growth inhibition in experiment [1] was -12.2%; in experiment [2] it was 2.95%; in experiment [3] it was 0.2%; in experiment [4] it was 21.3%; in experiment [5], 11.9%; in experiment [6], 10.2%.

With `C[P+](Cc1ccc([N+](=O)[O-])cc1)(c1ccccc1)c1ccccc1`, the growth inhibition was -2.85% in experiment [1]; -19.1% in experiment [2]; -3.15% in experiment [3]; -1.7% in experiment [4]; -9.8% in experiment [5]; -7.15% in experiment [6].

For the compound `CCCC(CC)=C(c1ccc(OC(C)=O)cc1)c1ccc(OC(C)=O)cc1`, the growth inhibition in experiment [1] was 44.4%; in experiment [2] it was 24.3%; in experiment [3], 51.5%; in experiment [4], 38.9%; in experiment [5], 31%; in experiment [6], 54.7%.

In the case of `C=CC1CCC[N+]1(CC(=O)OCC)Cc1ccccc1` (stereo not drawn), the growth inhibition in experiment [1] was -15.2%; in experiment [2] it was -13.9%; in experiment [3] it was -25.2%; in experiment [4] it was 3.7%; in experiment [5] it was -2.15%; in experiment [6], -10.8%.

With `CCOC(=O)c1cnc2ccccc2c1N=[N+]=[N-]`, the growth inhibition is -0.9% in experiment [1]; 27.8% in experiment [2]; 25.5% in experiment [3]; -34% in experiment [4]; 40.5% in experiment [5]; 29.9% in experiment [6].

For `CN(C)c1ccc(C2(c3ccc(N(C)C)cc3)c3ccccc3C(=O)N2N)cc1`, the growth inhibition in experiment [1] is 54.1%; in experiment [2], 34.5%; in experiment [3], 18.2%; in experiment [4], 43.5%; in experiment [5], 77.5% (active); in experiment [6], 21.7%.

For `C(=C/c1ccccc1)/CN1CCCCC1`, the growth inhibition is 29.4% in experiment [1]; 19.4% in experiment [2]; 36% in experiment [3]; 11.4% in experiment [4]; 37.2% in experiment [5]; 29.4% in experiment [6].

Consider `O=C(Nc1ccccn1)OCCCl`, for which the growth inhibition in experiment [1] was -1.6%; in experiment [2], 0.6%; in experiment [3], 4.35%; in experiment [4], 10.1%; in experiment [5], -28.2%; in experiment [6], 7.1%.

For `O=c1[nH]cc(COCCO)c(=O)[nH]1`, the growth inhibition in experiment [1] was -20.1%; in experiment [2], -2.8%; in experiment [3], -19.4%; in experiment [4] it was 7.4%; in experiment [5], -18%; in experiment [6], 7.2%.

Take `O=[N+]([O-])c1ccc(N=Nc2ccc(O)c3c(O)cc(S(=O)(=O)O)cc23)cc1S(=O)(=O)O`: the growth inhibition in experiment [1] was 30.6%; in experiment [2] it was 9%; in experiment [3], 6.85%; in experiment [4], -24.8%; in experiment [5], -11.4%; in experiment [6], 50.1%.

With `C/C(=N\NC(N)=S)C(CN(CC(C)C)CC(C)C)C(=O)Nc1ccc(C)cc1C` (stereo not drawn), the growth inhibition was -18.7% in experiment [1]; 6.4% in experiment [2]; -7.15% in experiment [3]; 16% in experiment [4]; -1.15% in experiment [5]; -2.75% in experiment [6].

In the case of `C[Si](C)(C)c1ccc(C(=O)O)cc1`, the growth inhibition in experiment [1] was 7.3%; in experiment [2] it was 12.6%; in experiment [3] it was -3.35%; in experiment [4], 3.2%; in experiment [5] it was -18.3%; in experiment [6], 10.2%.

For the compound `COc1ccc(N2C(=O)C(C)SC23C(=O)Nc2ccccc23)cc1` (stereo not drawn), the growth inhibition in experiment [1] is 13.6%; in experiment [2] it was 20.4%; in experiment [3], 5.75%; in experiment [4], 2.5%; in experiment [5], 4.75%; in experiment [6], 18.8%.

For the compound `O=CNCC(=O)Nc1ccccc1`, the growth inhibition is -8.4% in experiment [1]; -2.45% in experiment [2]; -3.45% in experiment [3]; -6.9% in experiment [4]; 10.8% in experiment [5]; -10.4% in experiment [6].

Turning to `O=C1c2cc(F)ccc2-c2c(F)cc(F)cc21`, the growth inhibition in experiment [1] is 19.9%; in experiment [2], -6.4%; in experiment [3], -2.1%; in experiment [4], 40.5%; in experiment [5], -3.85%; in experiment [6] it was -8.8%.

For `COc1ccc(CCN=C2OCc3ccccc32)cc1OC`, the growth inhibition is 36.1% in experiment [1]; -49.6% in experiment [2]; -42.6% in experiment [3]; -18.6% in experiment [4]; -21.5% in experiment [5]; -50.7% in experiment [6].

Regarding `c1ccc2c(c1)cnc1cc3c(cc12)ncc1ccccc13`, the growth inhibition is 8.05% in experiment [1]; 19.9% in experiment [2]; 9.3% in experiment [3]; 14.8% in experiment [4]; -6.45% in experiment [5]; 28.8% in experiment [6].

For the compound `CN(C)CC(O)C(=O)O` (stereo not drawn), the growth inhibition is -12.7% in experiment [1]; 20.4% in experiment [2]; -5.6% in experiment [3]; 7.45% in experiment [4]; 3.7% in experiment [5]; -13.8% in experiment [6].

For `CN(C)CCNS(=O)(=O)N(C)C`, the growth inhibition is -25.1% in experiment [1]; -25.1% in experiment [2]; -24.4% in experiment [3]; 7.45% in experiment [4]; -51.8% in experiment [5]; 8.45% in experiment [6].

Consider `NC(=O)C(=CNc1nc(-c2ccc(Cl)c(Cl)c2)cs1)C(N)=O`, for which the growth inhibition was -53.9% in experiment [1]; -45.1% in experiment [2]; -29.4% in experiment [3]; -17.2% in experiment [4]; -6.5% in experiment [5]; -8.25% in experiment [6].

Regarding `CCOC(=O)C(C(=O)OCC)c1cc(-c2cc3ccccc3o2)oc(=O)c1C#N`, the growth inhibition in experiment [1] was 47.7%; in experiment [2], 20.5%; in experiment [3] it was 10.2%; in experiment [4] it was 15.8%; in experiment [5] it was -4.15%; in experiment [6], 30.1%.

For `Cc1nn(C(=O)c2ccncc2)c2c1C(c1ccccc1[N+](=O)[O-])SC(N)=N2` (stereo not drawn), the growth inhibition in experiment [1] was 21.4%; in experiment [2] it was 6.15%; in experiment [3] it was 40.1%; in experiment [4], 26.1%; in experiment [5], 43.6%; in experiment [6], 18.9%.

Regarding `CCCCN(CCCC)CC(O)c1cc(-c2c(Cl)cccc2Cl)nc2c(Cl)cc(Cl)cc12` (stereo not drawn), the growth inhibition in experiment [1] is 53.3%; in experiment [2] it was 55.3%; in experiment [3], 55%; in experiment [4], 13.8%; in experiment [5], 20.8%; in experiment [6], 64.1%.

Consider `O=C1CCCC(c2ccccc2)O1` (stereo not drawn), for which the growth inhibition in experiment [1] was -3.1%; in experiment [2], -14.2%; in experiment [3], 5.2%; in experiment [4], -67.5%; in experiment [5], -27.4%; in experiment [6], 14.7%.

Consider `Cc1cccc(NC(=O)Oc2cc(C)c(Cl)cc2C(C)C)c1`, for which the growth inhibition is 93% (active) in experiment [1]; 98.9% (active) in experiment [2]; 96.8% (active) in experiment [3]; 93.3% (active) in experiment [4]; 98.5% (active) in experiment [5]; 98% (active) in experiment [6].

Turning to `O=C1C(Cl)C(c2ccc(O)cc2)N1n1cnc2ccccc2c1=O` (stereo not drawn), the growth inhibition in experiment [1] was 56.6%; in experiment [2] it was 37.9%; in experiment [3], 59.4%; in experiment [4], 31.9%; in experiment [5], 32.8%; in experiment [6], 36.6%.

Consider `CC(C)NCC1CCCO1` (stereo not drawn), for which the growth inhibition in experiment [1] was -6.65%; in experiment [2], -23.2%; in experiment [3], -16.4%; in experiment [4], 4.9%; in experiment [5], -5.7%; in experiment [6] it was -7.85%.

For the compound `CCOC(=O)C(C(C)=O)C(c1ccc(OCc2ccccc2)c(C)c1)C(C(C)=O)C(=O)OCC` (stereo not drawn), the growth inhibition in experiment [1] is 14.7%; in experiment [2], 3.9%; in experiment [3], 25.9%; in experiment [4], 27.1%; in experiment [5], 8.55%; in experiment [6] it was 19.9%.

Take `O=C(Cc1ccccc1)NCc1ccccc1`: the growth inhibition in experiment [1] is -1.7%; in experiment [2], -7.15%; in experiment [3] it was 13.9%; in experiment [4] it was -3.3%; in experiment [5], 2.55%; in experiment [6], 8.7%.

`C/C(=N/NC(N)=O)C1=CCCCC1`: the growth inhibition in experiment [1] was -7%; in experiment [2] it was 7.3%; in experiment [3], 6.35%; in experiment [4] it was 4.1%; in experiment [5], 0.7%; in experiment [6] it was 7.4%.
